# Screens from PubChem.
# Rows were chosen to be rich in hits. Some 18% of all compounds tested hit in one or more screens of this group.
# DT40 TDP1 no CPT: qHTS for Inhibitors of human tyrosyl-DNA phosphodiesterase 1 (TDP1): qHTS in cells in absence of CPT; DT40 Tdp1-/- hTDP1 cells, no CPT, ATP luminescence, 48 h; Potency, µM (top dose mostly 46.2 µM), for inactives: at the highest dose activity change, negative = growth inhibition, actives largely listed as inhibitors; 15% of 420,000 active; further: potency means the concentration at half of the fitted maximal effect; nearly all actives have a fitted effect of over 55% in size
#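 A cellular qHTS used chicken DT40 cells lacking endogenous Tdp1 but carrying stably transfected human TDP1. Compounds were applied without camptothecin, and cell growth kinetics were judged by ATP-dependent luminescence after ≥48 hr.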
# RORgamma inh: inhibitors of mouse ROR gamma transcriptional activity | P51450 | Drosophila S2 Gal4-RORgamma UAS-luciferase reporter, 20 h | Potency, µM (doses to about 53.6 µM), for the others: at the highest dose activity change, negative = inhibition, hits mostly inhibitors | 5.4% of 310,000 active | AID 2551; further: potency means the concentration at half of the fitted maximal effect; nearly all actives have a fitted effect of over 60% in size
# Target sequence (P51450 whole entry, looked up, the tested form may be a part): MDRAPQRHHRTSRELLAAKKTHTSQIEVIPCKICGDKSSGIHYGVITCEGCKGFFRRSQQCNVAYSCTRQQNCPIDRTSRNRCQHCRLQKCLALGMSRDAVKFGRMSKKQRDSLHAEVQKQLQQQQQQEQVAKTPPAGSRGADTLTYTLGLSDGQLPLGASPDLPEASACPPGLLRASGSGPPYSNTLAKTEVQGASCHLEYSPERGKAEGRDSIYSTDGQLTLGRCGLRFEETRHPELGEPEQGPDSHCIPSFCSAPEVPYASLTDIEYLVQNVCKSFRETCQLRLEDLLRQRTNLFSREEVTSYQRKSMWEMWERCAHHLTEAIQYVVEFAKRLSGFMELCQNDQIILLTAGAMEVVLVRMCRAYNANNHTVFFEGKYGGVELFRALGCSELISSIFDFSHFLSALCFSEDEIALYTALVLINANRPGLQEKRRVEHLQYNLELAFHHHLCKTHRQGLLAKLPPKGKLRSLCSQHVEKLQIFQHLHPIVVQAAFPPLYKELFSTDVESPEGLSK
#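 Schneider cells (Drosophila), stable Gal4 DBD–ROR gamma + UAS-luc; 1 hr cmpd preincubation; Cu2+ induction 700 uM final; 20 hr ambient; luminescence.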
# LDHA inh: inhibitors of human lactate dehydrogenase A. P00338. purified LDHA, NADH/diaphorase-resazurin fluorescence; hits give low values. activity change, % (values are at about 110 or 230 µM). 0.15% of 480,000 active; in the data active means activity change below about -30%; inconclusive means mostly about -25% to -30%;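 further: plate controls were DMSO wells for no effect and wells without enzyme for full effect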
#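 Human LDH5 (2 nM) was incubated with 0.06 mM NADH and 0.2 mM pyruvate for 5 min at room temperature in Tris pH 7.4. Remaining NADH was coupled through diaphorase/resazurin, and resorufin fluorescence was read at 0 and 20 min.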
# VP16 counter: counter-screen for ROR gamma inhibitors: Gal4-VP16 reporter; 3.5% of 310,000 active; Drosophila S2 Gal4-VP16 UAS-luciferase, luminescence, 20 h; AID 2546; Potency, µM (highest dose often 53.6 µM), for the others: at the highest dose activity, negative = inhibition, actives largely listed as inhibitors;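 further: Gal4-VP16 expression switched on by copper sulfate through the metallothionein promoter; potency means the concentration at half of the fitted maximal effect; nearly all actives have a fitted effect of over 50% in size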
# IL-1B inflam inh: inflammasome signaling inhibition, IL-1 beta readout; AID 743279; THP-1 LPS/ATP IL-1B secretion, AlphaLISA, 16 h; hits give low values; activity change, % at 57.5 µM; 4.7% of 360,000 active; in the data active means activity change below about -50%; inconclusive means mostly about -30% to -49%
#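 Secreted IL-1B measured by AlphaLISA bead assay after 16 h compound exposure of THP-1 cells; compounds (final up to 57.5 uM) added 1 h before LPS (250 ng/mL) and ATP (1.25 mM) stimulation; lower signal means less secretion.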
# DT40 TDP1 CPT: growth inhibition of DT40 Tdp1-/-;hTDP1 cells with camptothecin (screen for TDP1 inhibitors). chicken DT40 Tdp1-/-;hTDP1 cells + 20 nM CPT, ATP luminescence, 48 h. Potency, µM (top dose mostly 46.2 µM), for the others: at the top dose activity change, negative = growth inhibition, usual class: inhibitors. 12% of 420,000 active. AID 686979; further: potency means the concentration at half of the fitted maximal effect; nearly all actives have a fitted effect of over 55% in size
#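 Chicken DT40 Tdp1-/- cells complemented with human TDP1, 400 cells/well, exposed to compounds plus 20 nM camptothecin for at least 48 h at 37 C; viability read as ATP content by CellTiter-Glo luminescence.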
# * = called active by the depositor; ? = inconclusive; . = no result given. Unless noted, the call rests on the fitted dose curve; in most records, active means well fitted curve in the direction sought with a large enough effect; inconclusive means small, poorly fitted or top-dose-only effect, or another doubt; inactive means no such curve, though single readings can be large; an effect the other way counts as inactive or inconclusive. Unless noted, on the % scale 0 is the no-effect control and ±100 the full control effect.
SMILES,DT40 TDP1 no CPT,RORgamma inh,LDHA inh,VP16 counter,IL-1B inflam inh,DT40 TDP1 CPT
CCC1CCCCN1CCCNC(=O)c1c(O)nc2c(C)cccn2c1=O (stereo unspecified),7%,-25%,1,12%,-19,13%
COc1ccc(CC(=O)NC(C)C2CC3CCC2C3)cc1 (stereo unspecified),.,.,0,.,.,.
COCCCNC(=O)Cn1c(=O)n(-c2ccccc2)c(=O)c2c1c1cc(OC)ccc1n2C,-15%,.,-2,.,.,-5%
N#C/C(=C(/O)c1ccco1)c1nc2ccccc2s1,15µM*,?,-14,-11%,-18,?
COc1ccc2oc(=O)c(-c3nnc(N)s3)cc2c1,-27%,-22%,-6,-4%,-84*,1%
O=C(O)c1ccc(/C=C/C(=O)c2ccco2)cc1,.,.,3,.,.,.
COc1ccc(CN(C)S(=O)(=O)c2nnc(NC(=O)C(C)C)s2)cc1OC,10µM*,.,0,.,.,12µM*
NS(=O)(=O)c1ccc(N/N=C/C(Cl)=C/c2ccccc2)c([N+](=O)[O-])c1,.,.,2,.,.,.
CCCCn1c(=O)n(CC(C)(C)O)c(=O)c2c1nc(CO)n2CCC,.,.,9,.,.,.
CC(O)CNCc1ccc(Cl)cc1Cl (stereo unspecified),-29%,-5%,-5,-1%,30,-6%
CCOc1cc(-c2c(C#N)c(N)nc3c2CCCC3C)ccc1O (stereo unspecified),?,-8%,-2,4%,6,9.2µM*
Cc1ccc(-n2nnc(-c3nsc(NC(=O)c4ccc(C)c(C)c4)n3)c2C)cc1,13µM*,.,-9,.,.,13µM*
CCc1c(C)nc2ncnn2c1N1CCC(C(=O)NCc2cccs2)CC1,?,8%,-11,0%,31,23µM*
COc1ccc(C)cc1NC(=O)c1cc(S(=O)(=O)NC2CCCCCC2)ccc1F,?,.,-1,.,.,?
N#CCSc1nnc(COc2cccc3ccccc23)n1-c1ccccc1,21µM*,?,-1,?,-68*,16µM*
CC1CC1c1ccc(/C=C(\C#N)C(=O)Nc2ccc(Cl)cc2)o1 (stereo unspecified),16µM*,31%,-5,4%,-14,?
O=C(Nc1cccc(Br)c1)c1ccccc1OCC1CCCO1 (stereo unspecified),.,.,-4,.,.,.
Cc1ccc(Cl)cc1N1CCN(C(=O)CCS(=O)(=O)c2ccc3c(c2)oc(=O)n3C)CC1,16µM*,.,-8,.,.,?
COc1cc(-c2noc(C3CC(=O)N(c4ccc5c(c4)OCCO5)C3)n2)cc(OC)c1OC (stereo unspecified),?,.,-2,.,.,?
COc1ccccc1N(C(=O)c1snc(C(N)=O)c1N)C(C(=O)NC1CCCCC1)c1cccc(OC)c1OC (stereo unspecified),16µM*,14%,-5,-13%,0,?
O=C(CN1CCN(c2ccccn2)CC1)Nc1cc(C(F)(F)F)ccc1Cl,18µM*,22%,0,-1%,-13,?
COc1cc(Br)c(C(N)C(=O)O)cc1OC (stereo unspecified),.,.,-17,.,.,.
CCCOc1ccc(C(=O)N2CCCc3ccccc32)cc1,-6%,15%,0,-7%,19,?
CC1CCC/C(=C(\C#N)c2nc(-c3ccccc3)cs2)C1 (stereo unspecified),.,.,8,.,.,.
O=S(=O)(c1ccc(F)cc1)N(CCO)CC(O)Cn1c2ccccc2c2ccccc21 (stereo unspecified),16µM*,38%,-6,-3%,-4,?
Cc1cc(/C=C(\C#N)C(=O)NCc2ccco2)c(C)[nH]1,-9%,-1%,-5,-15%,-51*,-9%
